{
  "source": "the supplement of paper PMC6555819",
  "data": [
    {"system": "THRa:RXRa (NR concentration 90 nM, RXRa partner concentration 90 nM)", "assay": "PBM binding z-score (relative to random genomic background probes); higher = stronger binding; sequences stand for … in GC…GCGATTGACAGCGTAGAATGAAGG", "outline": "(§1)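 Custom Agilent 4×180K protein-binding microarrays carried double-stranded probes, each with a 34-nt variable region. These regions held direct-repeat seeds, single-nucleotide variants, half-site ablations and random human genomic background sequences. Ligand-free nuclear receptor dimers were incubated on the arrays for 1 h, antibodies against each partner (one per run) detected binding, and scanned fluorescence was regression-normalized. Binding z-scores take the random background probes as reference.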", "values": [
      {"sequence": "TAGACTAGGTCATTCAGGGGCCAGTATAGAAAGC", "PBM binding z-score": 3.29},
      {"sequence": "TGTGCTAGGTCAGTTGGTCAGCTAACGAGCTGCC", "PBM binding z-score": 1.14},
      {"sequence": "TTACCACGGTGAAGGTCGTTGATCCCTCTGTAGA", "PBM binding z-score": 0.834},
      {"sequence": "TTACCAAGGTGAGCTGAGGTCGTTCATCCAACTC", "PBM binding z-score": 4.63},
      {"sequence": "ATCGGAAGGTCGACGAGGTGAGTATACACCGTTT", "PBM binding z-score": 3.04},
      {"sequence": "CCAGACAGGTGAAAGGTAACTTAGTCTGGTACGC", "PBM binding z-score": 0.818},
      {"sequence": "AGTCAAAGTTCAGGGCGAGGTAACGTAAAGCACG", "PBM binding z-score": 3.64},
      {"sequence": "TCTGGTTGGTCACGGAGGTCACACACGACGGGTA", "PBM binding z-score": 3.58},
      {"sequence": "TTACCAAGGTTAAGGTCGTTGATCCCTCTGTAGA", "PBM binding z-score": 3.73},
      {"sequence": "CCTCGGAGGACAAGAGGAGGTCAGAGCTGCCAGA", "PBM binding z-score": 2.55},
      {"sequence": "GCTTACGGGTCAAAGGATATAGCATGAATAGAAT", "PBM binding z-score": 2.22},
      {"sequence": "CGTCCAAGGTAAAAGGTCAGTGAAGAGATGACGG", "PBM binding z-score": 3.28},
      {"sequence": "CGTCCAAGGTCAGGGTCAGTGAAAGAGACTCGAA", "PBM binding z-score": 3.9},
      {"sequence": "ATCTCTAGGTAAAGTTCGGTGAAAGATCGATAGA", "PBM binding z-score": 1.1},
      {"sequence": "CAAACTAGGTCGAGGTCAAAGTCGGTTTGTGCCA", "PBM binding z-score": 4.31},
      {"sequence": "CCTAACGGGTCACGAGGTTATAGCACGACGAGCG", "PBM binding z-score": 3.44},
      {"sequence": "CAAACTAGGTCACGAAAGGCCAAAGTCGAATGAC", "PBM binding z-score": 4.33},
      {"sequence": "CGTGCAAGGTCAATGCTAGGTCAGTGAAAGCATT", "PBM binding z-score": 4.64},
      {"sequence": "CCTACTGGGCCATTCAGAGGTCATTGAGCATATG", "PBM binding z-score": 3.27},
      {"sequence": "ATACCAAGGTGATGGTGAGGTCGTTGATACTAAC", "PBM binding z-score": 3.24},
      {"sequence": "CCTTACGGGTCACGAGGTTACAGCACGACGAGCG", "PBM binding z-score": 4.16},
      {"sequence": "GATACAGGGTCAGCTAGAGGCCAGAGTATGGAAA", "PBM binding z-score": 3.08},
      {"sequence": "TGAATGAGGTTAAAGATCAGGGACCGTGGCGTCG", "PBM binding z-score": 2.39},
      {"sequence": "CAAACTTGGTCACGAAAGGTCAAAGTCGAATGAC", "PBM binding z-score": 4.07},
      {"sequence": "GGAACGAGGGCAAAGTTGATTGCATCTGTCGACG", "PBM binding z-score": 1.36},
      {"sequence": "CCTCGGAGGACAGAAGGTCAGAGCGGTCCGCTTT", "PBM binding z-score": 2.35},
      {"sequence": "CAGCCTCGGTCAGGGCCAGTATAGGAGGAACGTT", "PBM binding z-score": -0.5},
      {"sequence": "TCGAGTAGGTTAGTCGAGGCATTCAGCCAACATA", "PBM binding z-score": 0.444},
      {"sequence": "CGTCCAATGTCATAGGAGGTCAGTGAAGACAGAT", "PBM binding z-score": 4.28},
      {"sequence": "GCTGCTTGGTCAGGTTGGTCAGCTAACGGGTACG", "PBM binding z-score": -0.199},
      {"sequence": "GCAGACAGGTGAAGCGCAGGTAACTCAGGGTGGC", "PBM binding z-score": 0.73},
      {"sequence": "GCTAGCAGGCCATTTGGGTCCCTCAATGACGGGC", "PBM binding z-score": 0.249},
      {"sequence": "ATCTCTAGGTTACCAAGTTCAGTGAATGCCGAAC", "PBM binding z-score": 1.97},
      {"sequence": "CGTCCAAGGTCAATGCTAAGTCAGTGAAAGCATT", "PBM binding z-score": 3.72},
      {"sequence": "ATCGAAAGGTCTAGGTGAGTATAGAGAAAGGGAA", "PBM binding z-score": 0.835},
      {"sequence": "CATACAGGGTCAGCTTGGCCAGAGTAGGGACGGC", "PBM binding z-score": 2.85},
      {"sequence": "CCTACTGGGCTACGAAAGGTCATTGATTCAGTGA", "PBM binding z-score": 3.44},
      {"sequence": "ATATGTAGGTTGCATCCGGGTCATTCAGGCTATG", "PBM binding z-score": 3.03},
      {"sequence": "TAGCCTAGGTCATTCAAGGGCCAGTATAGAAAGC", "PBM binding z-score": 4.3},
      {"sequence": "AGAATGAGGATACCAAAGATCAGGGAAACGCTTG", "PBM binding z-score": 1.5}
    ]},
    {"system": "THRa homodimer (NR concentration 90 nM)", "assay": "PBM binding z-score (relative to random genomic background probes); higher = stronger binding; sequences stand for … in GC…GCGATTGACAGCGTAGAATGAAGG", "outline": "as §1", "values": [
      {"sequence": "TAGACTAGGTCATTCAGGGGCCAGTATAGAAAGC", "PBM binding z-score": 0.816},
      {"sequence": "TGTGCTAGGTCAGTTGGTCAGCTAACGAGCTGCC", "PBM binding z-score": -0.0529},
      {"sequence": "TTACCACGGTGAAGGTCGTTGATCCCTCTGTAGA", "PBM binding z-score": 0.375},
      {"sequence": "TTACCAAGGTGAGCTGAGGTCGTTCATCCAACTC", "PBM binding z-score": 2.3},
      {"sequence": "ATCGGAAGGTCGACGAGGTGAGTATACACCGTTT", "PBM binding z-score": 0.579},
      {"sequence": "CCAGACAGGTGAAAGGTAACTTAGTCTGGTACGC", "PBM binding z-score": -0.205},
      {"sequence": "AGTCAAAGTTCAGGGCGAGGTAACGTAAAGCACG", "PBM binding z-score": 1.28},
      {"sequence": "TCTGGTTGGTCACGGAGGTCACACACGACGGGTA", "PBM binding z-score": 2.93},
      {"sequence": "TTACCAAGGTTAAGGTCGTTGATCCCTCTGTAGA", "PBM binding z-score": 3.45},
      {"sequence": "CCTCGGAGGACAAGAGGAGGTCAGAGCTGCCAGA", "PBM binding z-score": 0.679},
      {"sequence": "GCTTACGGGTCAAAGGATATAGCATGAATAGAAT", "PBM binding z-score": -0.222},
      {"sequence": "CGTCCAAGGTAAAAGGTCAGTGAAGAGATGACGG", "PBM binding z-score": 0.539},
      {"sequence": "CGTCCAAGGTCAGGGTCAGTGAAAGAGACTCGAA", "PBM binding z-score": 2.66},
      {"sequence": "ATCTCTAGGTAAAGTTCGGTGAAAGATCGATAGA", "PBM binding z-score": 0.351},
      {"sequence": "CAAACTAGGTCGAGGTCAAAGTCGGTTTGTGCCA", "PBM binding z-score": 3.49},
      {"sequence": "CCTAACGGGTCACGAGGTTATAGCACGACGAGCG", "PBM binding z-score": 0.791},
      {"sequence": "CAAACTAGGTCACGAAAGGCCAAAGTCGAATGAC", "PBM binding z-score": 1.52},
      {"sequence": "CGTGCAAGGTCAATGCTAGGTCAGTGAAAGCATT", "PBM binding z-score": 2.44},
      {"sequence": "CCTACTGGGCCATTCAGAGGTCATTGAGCATATG", "PBM binding z-score": 1.22},
      {"sequence": "ATACCAAGGTGATGGTGAGGTCGTTGATACTAAC", "PBM binding z-score": 2.44},
      {"sequence": "CCTTACGGGTCACGAGGTTACAGCACGACGAGCG", "PBM binding z-score": 1.69},
      {"sequence": "GATACAGGGTCAGCTAGAGGCCAGAGTATGGAAA", "PBM binding z-score": 0.503},
      {"sequence": "TGAATGAGGTTAAAGATCAGGGACCGTGGCGTCG", "PBM binding z-score": 0.453},
      {"sequence": "CAAACTTGGTCACGAAAGGTCAAAGTCGAATGAC", "PBM binding z-score": 0.947},
      {"sequence": "GGAACGAGGGCAAAGTTGATTGCATCTGTCGACG", "PBM binding z-score": -0.0538},
      {"sequence": "CCTCGGAGGACAGAAGGTCAGAGCGGTCCGCTTT", "PBM binding z-score": -0.136},
      {"sequence": "CAGCCTCGGTCAGGGCCAGTATAGGAGGAACGTT", "PBM binding z-score": -0.413},
      {"sequence": "TCGAGTAGGTTAGTCGAGGCATTCAGCCAACATA", "PBM binding z-score": -0.612},
      {"sequence": "CGTCCAATGTCATAGGAGGTCAGTGAAGACAGAT", "PBM binding z-score": 0.745},
      {"sequence": "GCTGCTTGGTCAGGTTGGTCAGCTAACGGGTACG", "PBM binding z-score": 0.0955},
      {"sequence": "GCAGACAGGTGAAGCGCAGGTAACTCAGGGTGGC", "PBM binding z-score": -0.688},
      {"sequence": "GCTAGCAGGCCATTTGGGTCCCTCAATGACGGGC", "PBM binding z-score": -1.01},
      {"sequence": "ATCTCTAGGTTACCAAGTTCAGTGAATGCCGAAC", "PBM binding z-score": 1.14},
      {"sequence": "CGTCCAAGGTCAATGCTAAGTCAGTGAAAGCATT", "PBM binding z-score": 1.98},
      {"sequence": "ATCGAAAGGTCTAGGTGAGTATAGAGAAAGGGAA", "PBM binding z-score": 0.338},
      {"sequence": "CATACAGGGTCAGCTTGGCCAGAGTAGGGACGGC", "PBM binding z-score": 0.515},
      {"sequence": "CCTACTGGGCTACGAAAGGTCATTGATTCAGTGA", "PBM binding z-score": 0.738},
      {"sequence": "ATATGTAGGTTGCATCCGGGTCATTCAGGCTATG", "PBM binding z-score": 1.96},
      {"sequence": "TAGCCTAGGTCATTCAAGGGCCAGTATAGAAAGC", "PBM binding z-score": 0.514},
      {"sequence": "AGAATGAGGATACCAAAGATCAGGGAAACGCTTG", "PBM binding z-score": 0.171}
    ]}
  ]
}
